Molecules are shown by their SMILES. Calls of active or inactive are those of the source. Rule for the calls: active = hit-call score of the fitted dose curve at least 0.9, where 1 is the maximum; inactive = score below 0.9.

Assay [1] can be described thus: ATG_CRE_CIS: Attagene CIS-FACTORIAL HepG2 Assay for human cAMP Responsive Element (CRE) binding protein 3 (AID 2282926). The conditions noted are these: HepG2 CRE cis-reporter, Attagene multiplexed mRNA; actives raise or lower the signal. In a few lines: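 Assay format: transient reporter transfection of HepG2, 24 h treatment, total RNA isolation with DNase I step. Reporter abundance read by fluorescence after PCR and capillary separation; DMSO-normalised gain or loss fitting.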

For assay [2], the target named is CCAAT/enhancer-binding protein beta (Homo sapiens) (UniProt P17676). The assay is described as follows: ATG_C_EBP_CIS: Attagene CIS-FACTORIAL HepG2 Assay for human CCAAT/Enhancer Binding Protein (C/EBP) beta (AID 2282927). The conditions noted are these: HepG2 Attagene cis-factorial transcription factor reporter; actives raise or lower the signal. In a few lines: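 HepG2 transiently transfected with multiplexed reporter units under cis-regulatory promoters reporting endogenous C/EBPb activity. After 24 h exposure, reporter mRNA assayed by RT-PCR, fluorescent labelling, HpaI digestion and capillary electrophoresis; bidirectional fitting versus DMSO.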
Sequence of CCAAT/enhancer-binding protein beta (Homo sapiens) (P17676 whole entry, looked up): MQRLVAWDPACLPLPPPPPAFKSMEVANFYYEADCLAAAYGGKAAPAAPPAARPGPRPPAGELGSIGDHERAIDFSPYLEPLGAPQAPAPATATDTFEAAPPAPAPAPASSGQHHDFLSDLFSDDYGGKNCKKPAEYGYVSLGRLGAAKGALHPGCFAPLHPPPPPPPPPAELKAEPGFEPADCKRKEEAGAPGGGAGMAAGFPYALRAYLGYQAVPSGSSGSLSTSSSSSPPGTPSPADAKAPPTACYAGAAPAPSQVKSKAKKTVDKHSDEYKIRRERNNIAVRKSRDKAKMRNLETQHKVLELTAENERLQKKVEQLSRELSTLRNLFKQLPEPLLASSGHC

A short description of assay [3]: ATG_CMV_CIS: Attagene CIS-FACTORIAL HepG2 Assay for human CMV (Internal Marker) (AID 2282928).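 Note: endpoint acts as a background internal control marker rather than a target.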 The conditions noted are these: HepG2 CMV promoter reporter, transcription factor profiling; actives raise or lower the signal. In a few lines:
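24 h chemical treatment, HepG2 with transient multi-reporter transfection; RNA → oligo(dT) RT → PCR → 6-FAM extension → HpaI digest → CE fluorescence. Bidirectional fit, DMSO negative control.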

Assay [4] can be described thus: ATG_DR4_LXR_CIS: Attagene CIS-FACTORIAL HepG2 Assay for human Liver X Receptor (LXR), DR4 submotif (AID 2282929). The conditions noted are these: HepG2 Attagene DR4 cis-reporter, mRNA transcription; actives raise or lower the signal. In a few lines:
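DR4 cis-reporter in HepG2, 24 h exposure. Detection: RT-PCR, 6-FAM labelling, CE fragment analysis. Endpoint fitted bidirectionally, DMSO = baseline.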

Assay [5] deals with Aryl hydrocarbon receptor (Homo sapiens) (UniProt P35869). The assay is described as follows: ATG_Ahr_CIS: Attagene CIS-FACTORIAL HepG2 Assay for human Aryl Hydrocarbon Receptor (Ahr) (AID 2282930). The conditions noted are these: HepG2 AhR cis-factorial reporter transcription; actives raise or lower the signal. In a few lines: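 HepG2 cells transiently transfected with cis-element-driven multiplexed reporter units; endogenous AhR activity read as reporter mRNA 24 h after dosing, via RT-PCR, 6-FAM labelling, HpaI digestion and capillary electrophoresis. Bidirectional fit relative to DMSO.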
Sequence of Aryl hydrocarbon receptor (Homo sapiens) (P35869 whole entry, looked up): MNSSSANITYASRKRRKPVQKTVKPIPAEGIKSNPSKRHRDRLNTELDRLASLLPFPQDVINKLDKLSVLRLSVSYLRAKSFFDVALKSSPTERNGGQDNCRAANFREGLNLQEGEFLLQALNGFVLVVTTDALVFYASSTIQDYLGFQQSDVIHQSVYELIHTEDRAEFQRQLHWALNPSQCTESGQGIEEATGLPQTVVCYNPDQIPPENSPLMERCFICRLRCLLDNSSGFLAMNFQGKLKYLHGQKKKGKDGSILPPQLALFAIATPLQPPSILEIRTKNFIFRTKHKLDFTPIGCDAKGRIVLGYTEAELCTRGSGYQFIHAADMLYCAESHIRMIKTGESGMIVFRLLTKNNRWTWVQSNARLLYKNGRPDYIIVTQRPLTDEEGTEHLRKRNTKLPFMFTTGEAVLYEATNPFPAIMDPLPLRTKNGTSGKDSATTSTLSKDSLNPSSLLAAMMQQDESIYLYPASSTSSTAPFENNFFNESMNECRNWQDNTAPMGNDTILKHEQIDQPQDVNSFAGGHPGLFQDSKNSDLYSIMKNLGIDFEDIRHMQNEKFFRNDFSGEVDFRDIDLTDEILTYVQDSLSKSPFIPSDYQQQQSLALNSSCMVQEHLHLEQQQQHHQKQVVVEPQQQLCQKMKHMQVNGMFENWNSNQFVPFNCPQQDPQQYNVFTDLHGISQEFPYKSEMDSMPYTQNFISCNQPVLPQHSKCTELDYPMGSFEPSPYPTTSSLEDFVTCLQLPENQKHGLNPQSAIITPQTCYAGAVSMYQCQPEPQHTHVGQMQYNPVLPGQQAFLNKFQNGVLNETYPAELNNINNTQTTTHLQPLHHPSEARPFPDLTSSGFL

Assay [6] is described as follows: ATG_AP_1_CIS: Attagene CIS-FACTORIAL HepG2 Assay for human Activator Protein 1 (AP-1) (AID 2282931). The conditions noted are these: HepG2 Attagene cis-factorial AP-1 reporter mRNA; actives raise or lower the signal. The method in brief: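 Cis-regulated reporter units transiently expressed in HepG2 report endogenous transcription-factor activity. Signal: reporter mRNA at 24 h, via RT-PCR and fluorescent capillary electrophoresis. Endpoint derived by bidirectional fitting, DMSO as negative control.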

Assay [7] is described as follows: ATG_AP_2_CIS: Attagene CIS-FACTORIAL HepG2 Assay for human Activator Protein 2 (AP-2) (AID 2282932). The conditions noted are these: HepG2 AP-2 cis-reporter, Attagene transcription factor profiling; actives raise or lower the signal. In a few lines: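 Liver-derived HepG2 line, cis-reporter system measuring endogenous factors; 24 h dosing; reporter mRNA detected by fluorescent RT-PCR and capillary electrophoresis.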

Assay [8] can be described thus: ATG_BRE_CIS: Attagene CIS-FACTORIAL HepG2 Assay for human Bone Morphogenetic Protein (BMP) Response Element (BRE) (AID 2282933). The conditions noted are these: HepG2 BMP response element reporter, Attagene transcription factor profiling; actives raise or lower the signal. In a few lines: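 Transient MRTU transfection of human HepG2 liver cells; 24 h compound treatment; total RNA isolated, reverse-transcribed, PCR-amplified, 6-FAM labelled, HpaI-cut, capillary electrophoresis. DMSO = negative control/baseline, bidirectional fit.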

Assay [9] addresses Retinoic acid receptor alpha (Homo sapiens) (UniProt P10276). The assay is described as follows: ATG_DR5_RAR_CIS: Attagene CIS-FACTORIAL HepG2 Assay for human Retinoic Acid Receptor Alpha (RARE), DR5 submotif (AID 2282934). The conditions noted are these: HepG2 Attagene cis-factorial RARE DR5 reporter, mRNA; actives raise or lower the signal. In a few lines:
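HepG2 cells transiently transfected with multiplexed reporter units; DR5 cis-element drives reporter through endogenous transcription factors. After 24 h dosing, reporter mRNA quantified by RT-PCR, fluorescent labeling, HpaI digestion and capillary electrophoresis; bidirectional fitting versus DMSO.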

Assay [10] addresses Transcription factor E2F1 (Homo sapiens) (UniProt Q01094). The assay is described as follows: ATG_E2F_CIS: Attagene CIS-FACTORIAL HepG2 Assay for human E2F Transcription Factor 1 (AID 2282935). The conditions noted are these: HepG2 Attagene cis-reporter, E2F reporter RNA transcripts; actives raise or lower the signal. In a few lines:
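Liver-derived HepG2 cells expressing transfected promoter-driven reporter units received test chemical for 24 hours. Signal gains or losses were fitted bidirectionally against DMSO.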

A short description of assay [11]: ATG_E_Box_CIS: Attagene CIS-FACTORIAL HepG2 Assay for human Enhancer Box (E-box) (AID 2282936). The conditions noted are these: HepG2 E-box cis-reporter transcription, actives raise or lower the signal. In a few lines: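 In this cell-based setup, HepG2 cells bearing transfected promoter-driven reporter units were exposed to chemicals for 24 h; reporter transcripts were amplified, 6-FAM-labelled, cut with HpaI and sized by capillary electrophoresis.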

Assay [12] can be described thus: ATG_M_61_CIS: Attagene CIS-FACTORIAL HepG2 Assay for M61 Transcription Factor (Internal Marker) (AID 2282937). The conditions noted are these: HepG2 Attagene CIS-FACTORIAL M61 internal marker reporter; actives raise or lower the signal. In a few lines: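 Background-control endpoint: HepG2 cells with cis-regulated reporter constructs, 24 h exposure, reporter mRNA detected via fluorescent primer extension and capillary electrophoresis; values from bidirectional fitting with DMSO baseline.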

Assay [13] can be described thus: ATG_EGR_CIS: Attagene CIS-FACTORIAL HepG2 Assay for human Early Growth Response 1 (EGR1) (AID 2282938). The conditions noted are these: HepG2 Attagene CIS-FACTORIAL EGR reporter mRNA; actives raise or lower the signal. In a few lines: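 Endpoint derived by bidirectional fitting versus DMSO vehicle. Method: cis-promoter reporter units transfected into HepG2, 24 h dosing, RNA isolation, RT-PCR with 6-FAM primer extension and HpaI digestion, then capillary electrophoresis fluorescence detection.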

Sequence of Transcription factor E2F1 (Homo sapiens) (Q01094 whole entry, looked up): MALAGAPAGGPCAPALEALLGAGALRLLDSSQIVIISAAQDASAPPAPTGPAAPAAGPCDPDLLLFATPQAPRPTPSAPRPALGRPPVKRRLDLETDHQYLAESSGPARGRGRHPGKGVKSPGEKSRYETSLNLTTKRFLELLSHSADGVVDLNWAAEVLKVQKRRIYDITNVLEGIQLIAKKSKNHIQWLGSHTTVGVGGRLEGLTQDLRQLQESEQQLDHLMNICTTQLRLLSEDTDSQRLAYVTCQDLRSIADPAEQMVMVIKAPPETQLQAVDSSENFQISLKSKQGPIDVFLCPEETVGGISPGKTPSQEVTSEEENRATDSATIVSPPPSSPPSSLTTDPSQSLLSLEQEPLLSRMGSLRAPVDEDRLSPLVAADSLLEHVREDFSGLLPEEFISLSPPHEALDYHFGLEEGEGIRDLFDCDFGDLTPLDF
Sequence of Retinoic acid receptor alpha (Homo sapiens) (P10276 whole entry, looked up): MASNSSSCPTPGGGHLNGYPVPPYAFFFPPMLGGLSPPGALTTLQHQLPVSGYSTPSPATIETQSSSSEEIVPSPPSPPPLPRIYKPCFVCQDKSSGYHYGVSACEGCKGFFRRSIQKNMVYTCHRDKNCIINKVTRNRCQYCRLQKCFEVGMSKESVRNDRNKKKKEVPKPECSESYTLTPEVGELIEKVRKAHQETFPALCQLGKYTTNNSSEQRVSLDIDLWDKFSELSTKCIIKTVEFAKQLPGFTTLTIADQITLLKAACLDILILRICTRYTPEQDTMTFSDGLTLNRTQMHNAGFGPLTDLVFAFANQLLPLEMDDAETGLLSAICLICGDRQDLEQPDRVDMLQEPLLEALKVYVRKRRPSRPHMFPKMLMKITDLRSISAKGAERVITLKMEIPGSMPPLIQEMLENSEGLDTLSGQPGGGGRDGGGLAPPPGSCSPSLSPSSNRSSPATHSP

`O=C(O)COc1ccc(Cl)cc1`: the call in assay [1], in assay [2], in assay [3], in [4], in assay [5] and in assay [6] was inactive. In addition, the compound was called inactive in assay [7], in assay [8], in assay [9], in assay [10], in assay [11] and in assay [12]. For the same compound, in assay [13], the compound was classed as inactive.
With `CCOC(=O)c1ccccc1S(=O)(=O)NC(=O)Nc1nc(Cl)cc(OC)n1`, the compound was classed as inactive in assay [1], in assay [2], in [3], in assay [4], in assay [5] and in assay [6]. For the same compound, the compound was classed as inactive in assay [7], in assay [8], in [9], in assay [10], in [11] and in assay [12]. In assay [13], the compound was called inactive.
Take `N#Cc1ccc(Cl)cc1`: the compound was classed as inactive in [1], in assay [2], in assay [3], in assay [4], in [5] and in assay [6]. Moreover, the outcome in [7], in [8], in [9], in assay [10], in assay [11] and in assay [12] was inactive. The compound was classed as inactive in assay [13].
Turning to `O=C1C=CC(=O)c2ccccc21`, the outcome in assay [1], in assay [2], in assay [3], in assay [4], in assay [6] and in assay [7] was inactive. For the same compound, the call in assay [8], in assay [9], in [10], in assay [11], in assay [12] and in assay [13] was inactive. Besides, the AC50 in assay [5] is 652 nM (active).
`CCNc1nc(NCC)nc(SC)n1`: the result in assay [1], in assay [2], in assay [3], in assay [4], in [5] and in assay [6] was inactive. In addition, the result in [7], in assay [8], in [9], in [10], in assay [11] and in [12] was inactive. Also, the compound was classed as inactive in assay [13].
Consider `CCOP(=O)(OCC)OC(=CCl)c1ccc(Cl)cc1Cl`, for which the compound was classed as inactive in assay [1], in assay [2], in assay [3], in assay [4], in assay [5] and in assay [6]. For the same compound, the call in [7], in [8], in [9], in [10], in assay [11] and in [12] was inactive. The outcome in assay [13] was inactive.
In the case of `CCC(C)(C#N)N=NC(C)(C#N)CC` (stereo not given), the compound was called inactive in assay [1], in assay [2], in [3], in [4], in [5] and in assay [6]. Also, the compound was called inactive in [7], in assay [8], in [9], in assay [10], in assay [11] and in assay [12]. For the same compound, in assay [13], the call was inactive.
As to `Nc1c(Oc2ccccc2)cc(O)c2c1C(=O)c1ccccc1C2=O`, the compound was classed as inactive in [1], in [2], in assay [3], in [4], in assay [6] and in assay [7]. Also, the compound was classed as inactive in assay [9], in [10], in assay [11], in assay [12] and in assay [13]. Besides, the AC50 in assay [5] was 1710 nM (active); in [8] it was 13200 nM (active).
Turning to `N#Cc1ccncc1`, the compound was classed as inactive in assay [1], in assay [2], in assay [3], in [4], in assay [5] and in assay [6]. Also, the outcome in assay [7], in assay [8], in assay [9], in [10], in assay [11] and in [12] was inactive. Besides, in assay [13], the compound was called inactive.
Take `CC(C=O)Cc1ccc2c(c1)OCO2` (stereo not given): the result in [1], in assay [2], in assay [3], in assay [4], in assay [5] and in [6] was inactive. The outcome in [7], in assay [8], in assay [9], in [10], in [11] and in assay [12] was inactive. In addition, in assay [13], the compound was called inactive.
